The campaign covered roughly 2,300 compounds. About 170 (7.4%) were called active.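 How the source made its calls: active means over 5% cells positive for green fluorescent reporter, or over 2% positive for both it and APC stain; inactive means the rest, inconclusive results apart.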 A selection follows.
assay: intrinsic compound fluorescence in ER-HoxA9 progenitors, confirmation, artefact control for AML myeloid differentiation project, cell-based, flow cytometry, GFP/APC, Cherry Pick01 (AID 651707); conditions: no estrogen, GFP autofluorescence flow cytometry, stronger effect = higher value; double positive: measured here: double positive GFP/APC population; fluorescence response: vehicle wells 0%, positive control 100%;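 on double positive: share of cells both GFP positive and bound by Mac1 APC antibody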;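 on fluorescence response: range taken on the double positive population between DMSO and positive control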

Structure (SMILES) | fluorescence response | double positive [%]
CC1(C)CC(=O)C2=C(C1)Nc1cc(C(=O)c3ccccc3)ccc1NC2c1ccccn1 (centres undefined) | 0.4% (inactive) | 
O=C(Cn1cc(-c2nnnn2-c2ccc(Cl)cc2)c(=O)c2ccccc21)c1ccccc1 | 0% (inactive) | 
COC(=O)CN(c1cccc(C(C)=O)c1)S(C)(=O)=O | 0% (inactive) | 
CNc1nc(=O)n(C2CCCO2)cc1C (centres undefined) | 0% (inactive) | 
COc1cc(/C=C(\C#N)c2nc3ccccc3[nH]2)ccc1O | 36.7% (active) | 
O=C1c2ccccc2C(=O)N1Cc1cc(-c2ccccc2Cl)no1 | 0% (inactive) | 
Cc1ccc2c(c1)c1ncn(Cc3ccc(F)cc3)c(=O)c1n2C | 0% (inactive) | 
Nc1ccc2nc3c(=O)[nH]c(=S)[nH]c3nc2c1 | 0% (inactive) | 
CC#CC[N+](C)(C)CCCCCC | 0% (inactive) | 
O=C(NCCN=C1NS(=O)(=O)c2ccccc21)c1ccc(S(=O)(=O)N2CCOCC2)cc1 | 4.3% (inactive) | 
O[C@H]1CN(Cc2cccs2)[C@@H](c2ccc(Cl)cc2)C[C@@H]1n1cc(C2CC2)nn1 | 0% (inactive) | 
COc1ccc2nc(N3CCN(C(=O)c4ccc([N+](=O)[O-])o4)CC3)sc2c1 | 0% (inactive) | 
CCOC(=O)c1c(-c2cccc(C)c2)csc1NC(=O)c1c(-c2ccccc2)noc1C | 0% (inactive) | 
Cc1ccc(OS(=O)Nc2cccc3nccnc23)cc1 (centres undefined) | 0% (inactive) | 
Cn1c2ccccc2c2cc(/C=C(\NC(=O)c3ccccc3)C(=O)NCC(=O)O)ccc21 | 0% (inactive) | 
Cc1c(C(=O)OCC(=O)N(CCC#N)c2ccccc2)oc2c1ccc1ccccc12 | 0% (inactive) | 
CCCCSc1nc2c(c(=O)n1CC)SC(C)C2 (centres undefined) | 0% (inactive) | 
Cc1ccc(C(=O)NC2CCCC(C)C2C)cc1S(=O)(=O)N1CCCCC1 (centres undefined) | 0% (inactive) | 
O=c1oc2ccccc2cc1-c1csc(Nc2ccc(O)cc2)n1 | 55.3% (active) | 
CC(C)(C)OC(=O)CNC(=O)c1[nH]cnc1C(=O)N[C@@H](Cc1ccccc1)C(=O)OCc1ccccc1 | 0% (inactive) | 
Cc1ccc(-c2nc(C#N)c(NCCCn3ccnc3)o2)cc1 | 0.3% (inactive) | 
COc1cc(N=Cc2c(O)[nH]c3ccccc23)cc(OC)c1OC | 0% (inactive) | 

Structure (SMILES) | fluorescence response | double positive [%]
CN1CCC(CN)(N2CCN(c3ccccc3)CC2)CC1 | 0.6% (inactive) | 
Cc1cccc(C)c1NC(=O)CCS(=O)(=O)c1cccc2nsnc12 | 0% (inactive) | 
CCOC(=O)CC(=O)CSc1nc(-c2ccccc2)cc(-c2ccc(Cl)cc2)c1C#N | 0% (inactive) | 
COc1cccc(NC(=S)NCc2ccccn2)c1 | 0.3% (inactive) | 
O=C(CCCN1C(=O)CCC1=O)Nc1ccc(Cl)c(C(F)(F)F)c1 | 0% (inactive) | 
O=C(NCC1CCCCC1)NCC1CCCCC1 | 0.2% (inactive) | 
CC(C)c1nc2ccc(C(=O)O)cc2[nH]1 | 0.4% (inactive) | 0.4
Cc1cc(C)c(-c2csc(NC(=O)CCCc3nc4ccccc4c(=O)[nH]3)n2)c(C)c1 | 2.2% (inactive) | 
COc1cccc(NC(=O)[C@H](Cc2c[nH]c3ccccc23)NC(=O)[C@@H]2Cc3ccccc3CN2)c1 | 0.6% (inactive) | 
Nc1nc(Nc2ccccc2F)nc(NC2CCCCC2)c1[N+](=O)[O-] | 0% (inactive) | 
CC(C)C(=O)N1CCN(c2nc(-c3ccccc3)c3c(c2C#N)CC(C)(C)OC3)CC1 | 0% (inactive) | 
CCCC(=O)Nc1c(O)c2ccccc2[nH]c1=O | 0% (inactive) | 
CC(=O)N1c2ccc(S(=O)(=O)N3CCCC(C(=O)Nc4cccc(F)c4)C3)cc2CC1C (centres undefined) | 0% (inactive) | 
CN(C(=O)c1cccc([N+](=O)[O-])c1)c1ccccc1C(=O)NCc1ccccc1 | 0.4% (inactive) | 
O=C(CN1C(=O)NC(Cc2c[nH]c3ccccc23)C1=O)Nc1ccccc1C(F)(F)F (centres undefined) | 0% (inactive) | 
C=CCNc1nnc(SCC(=O)N2CCCCC2)c2ccccc12 | 0.3% (inactive) | 
CC(CNc1ccc([N+](=O)[O-])cc1)NC(=O)c1ccccc1Br (centres undefined) | 0.4% (inactive) | 
Cc1ccc(C)c(S(=O)(=O)N2CCN(c3ncnc4sccc34)CC2)c1 | 0% (inactive) | 
CC(C)OC(=O)CN1C(=O)C(=O)c2ccccc21 | 0.5% (inactive) | 
COCCCn1c(=O)/c(=C/c2ccccc2OC(C)C)s/c1=C(\C#N)C(=O)Nc1ccc(C(=O)O)cc1 | 0% (inactive) | 
CCc1noc(C)c1C(=O)Nc1nc(-c2ccccc2)cs1 | 1% (inactive) | 

Source: PubChem BioAssay AID651707 (NMMLSC, 2012)
